# Screening data as filed in PubChem.
# Only some compounds are listed: those with a hit (about 19% of all), similar ones and a draw of the others.
# KB-V1 cytotox: kills drug-selected multidrug resistant KB-V1 cells | KB-V1 MDR cells viability, CellTiter-Glo, 72 h | 400,000 tested, 3.4% active | AID 1347076 | Potency, µM (doses to about 46.1 µM), usual class: cytotoxic; also: nearly all actives have a fitted effect of over 60% in size
#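 Compound-treated KB-V1 multidrug-resistant cells, 72 h, 37 degrees C; viability by CellTiter-Glo. Fitted qHTS curves give the values.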
# HT1080 IDH1KD tx: toxicity to HT-1080 IDH1 knockdown cells (counter line). HT-1080 IDH1 knockdown viability, ATP luminescence, 48 h. Potency, µM (highest dose often 46.1 µM), inactives show at the highest dose activity, negative = toxicity, most hits filed as cytotoxic. 360,000 tested, 2% active;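 also: 0% = DMSO wells and -100% = cell-free medium wells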
#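 IDH1KD HT-1080 cells, 750/well, RPMI + 5% FBS; compound pinned after 2 h settling; 48 h, 37 °C; CellTiter-Glo luminescence; % activity normalised to DMSO and no-cell wells; curves fitted, classed by r2 and efficacy.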
# TDP1 cell noCPT: qHTS for Inhibitors of human tyrosyl-DNA phosphodiesterase 1 (TDP1): qHTS in cells in absence of CPT; DT40 Tdp1-/- hTDP1 cells, no CPT, ATP luminescence, 48 h; Potency, µM (top dose mostly 46.2 µM), for inactives: at the top dose activity change, negative = growth inhibition, actives largely listed as inhibitors; 420,000 tested, 15% active; AID 686978, 2013; also: nearly all actives have a fitted effect of over 55% in size
#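 Camptothecin absent (DMSO only). Human TDP1-complemented DT40 knockout cells, 400 cells/well, 37 °C for minimum 48 hr; ATP measured via CellTiter-Glo, 30 min dark incubation, luminescence.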
# KB-3-1 tox: KB-3-1 parental cell cytotoxicity; KB-3-1 viability, CellTiter-Glo ATP luminescence, 72 h; Potency, µM (doses to about 46.1 µM), hits mostly cytotoxic; 400,000 tested, 1.4% active; AID 1347075; also: nearly all actives have a fitted effect of over 60% in size
#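 Screening of KB-3-1 cells (DMEM, 10% FBS, phenol-red free) ran from lowest to highest compound concentration; after 72 h at 37 °C viability was read luminescently and curves fitted.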
# TDP1 cell CPT: DT40-hTDP1 cell growth loss with CPT; chicken DT40 Tdp1-/-;hTDP1 cells + 20 nM CPT, ATP luminescence, 48 h; Potency, µM (series often up to 46.2 µM), without a hit: top-dose activity change, negative = growth inhibition, usual class: inhibitors; 420,000 tested, 12% active; AID 686979; also: nearly all actives have a fitted effect of over 55% in size
#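 Chicken DT40 Tdp1-/- cells stably complemented with human TDP1 were seeded at 400 cells/well in medium containing 20 nM camptothecin, exposed to pin-transferred compounds, and grown at 37 °C for at least 48 hr. Viability was read as ATP luminescence.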
# HT1080-NT tox: kills 2HG-producing HT-1080-NT fibrosarcoma cells; HT-1080-NT fibrosarcoma viability, CellTiter-Glo ATP luminescence, 48 h; Potency, µM (doses to about 46.1 µM), without a hit: top-dose activity, negative = less viability, actives largely listed as cytotoxic; 360,000 tested, 1.6% active; AID 686970;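 also: NT is the 2HG producing partner of a matched IDH1 knockdown line; 0% = DMSO-treated cells and -100% = media-only wells without cells; nearly all actives have a fitted effect of over 55% in size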
#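 Viability of the 2HG-overproducing fibrosarcoma line after 48 hours of compound exposure at 37 degrees C was determined by luminescence with CellTiter-Glo, and concentration-effect curves were then fitted and categorized.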
# Numbers without * were called inactive; i = inactive; u = inconclusive; x = no result given; ! = not active in a repeat; [ ] = dose if it differs, or a comment. Calls follow the shape of the dose curve; as a rule, active = well fitted curve in the direction sought with a large enough effect; inconclusive = small, poorly fitted or top-dose-only effect, or another doubt; inactive = no such curve, though single readings can be large; an effect the other way counts as inactive or inconclusive. Unless noted, % is scaled to controls: 0 for no effect and ±100 for the full control effect; potency is read from the fitted curve at half-maximal effect.
SMILES,KB-V1 cytotox,HT1080 IDH1KD tx,TDP1 cell noCPT,KB-3-1 tox,TDP1 cell CPT,HT1080-NT tox
O=c1c(C(c2nnnn2C2CCCCC2)N2CCCCC2)coc2ccc(Cl)cc12 (configuration not stated),u,4%,21µM*,i,u,-4%
CCOc1cccc(C(=O)Nc2ccncc2)c1,u,-13%,u,i,23µM*,u
COc1ccc(CCNc2nc(-c3sc(N)nc3C)cs2)cc1OC,i,-2%,16µM*,i,u,-2%
NS(=O)(=O)c1cc(C(=O)Nc2ccc3c(c2)CCC3)ccc1Cl,i,-7%,u,i,-3%,0%
CCOCCCNC(=O)/C(C#N)=C/c1cc(Br)c(O)c(Br)c1,3.7µM*,2.1µM*,1.6µM*,6.5µM*,4.1µM*,2.3µM*
OC(c1cccc(CN2CCCCC2)c1)c1ncc(-c2cccc(C(F)(F)F)c2)[nH]1 (configuration not stated),i,u,21µM*,i,15µM*,21µM*
Cc1ccc2c(=O)c(C(=O)c3cccc(Cl)c3)cn(CC(=O)NCc3ccc(F)cc3)c2n1,x,x,u,x,-21%,x
CN(C)C(=O)c1ccc(-c2cncnc2N2CCNCC2)cc1,x,x,2%,x,10%,x
CC(Cc1cccc(C(F)(F)F)c1)NCCOC(=O)c1ccccc1 (configuration not stated),i,3%,18µM*!,i,u,11%
COc1ccc(C(=O)CN2CCN(S(=O)(=O)c3ccc(F)cc3)CC2)cc1,i,x,-20%,i,u,x
CCOc1cc(C)c(S(=O)(=O)NCCCn2ccnc2)cc1C,i,-10%,u,i,u,-15%
CCc1cccc(C)c1NC(=O)Cn1c(=O)cc(C(F)(F)F)c2c(C)nn(C)c21,i,x,u,i,u,x
Cc1nn(C(C)C)c(C)c1CN1CCC(C(=O)Nc2cccc(-c3cccc(F)c3)c2)CC1,u,21µM*,u,u,23µM*,15µM*
OC[C@@H]1CN(Cc2cccc(C(F)(F)F)c2)C[C@H](n2cnc3c(NCc4ccncc4)ncnc32)O1,i,0%,u,i,u,0%
CCNC(=S)Nc1ccc(-c2nc3ccccc3[nH]2)cc1,i,-21%,u,i,6%,-24%
COc1cccc(-c2c(C(=O)N/N=C/c3ccoc3)nnn2-c2nonc2N)c1,u,8%,2%,i,3%,5%
N=NC(=O)c1ccccc1Nc1c(O)[nH]c2ccccc12,u,u,u,i,21µM*,u
C[C@H](CO)N1C[C@H](C)[C@@H](CN(C)Cc2ccc(-c3ccccc3)cc2)Oc2c(NS(=O)(=O)c3cccs3)cccc2C1=O,i,-9%,u,i,18µM*,-28%
N#CC1=C(N)NC(SCC(=O)Nc2ccccc2)=C(C#N)C12CCCCC2,i,-14%,23µM*,i,u,-1%
CC1CC(C)CN(S(=O)(=O)c2ccc(Oc3ccc([N+](=O)[O-])cc3)cc2)C1 (configuration not stated),13µM*,2%,u,u,u,8%
